Experimental data as given in PubChem BioAssay (NCATS).
“And” between values parts separate entries of the source, which are not always exact repeats. Equal entries are not always repeated. Results filed as inconclusive are left out. Entries that show only a call come without a potency. The source made the active and inactive calls. Unless noted, the call rests on the fitted dose curve; in most records, active means well fitted curve in the direction sought with a large enough effect; inconclusive means small, poorly fitted or top-dose-only effect, or another doubt; inactive means no such curve, though single readings can be large; an effect the other way counts as inactive or inconclusive.

Columns and labels:
[1] = target: Cytochrome P450 1A2 (Homo sapiens) (UniProt P05177); assay: p450-cyp1a2 (AID 410; calls by dose curve; further: potency means the concentration at half of the fitted maximal effect)
Outline: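 20nM CYP1A2, 100uM Luciferin-ME (=Km), 100mM KPO4; cpd 10 min RT; +NADPH regen, 60 min RT; stop/detect 20 min; luminescence. Normalized to furafylline 57 uM = full inhibition.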

[2] = target: Glucocorticoid receptor (Homo sapiens) (UniProt P04150); assay: GR-GFP Redistribution (AID 450;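 active means compounds whose dose series gives a full or clear partial fitted curve of increased nuclear translocation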; further: potency means the concentration at half of the fitted maximal effect); settings: U2OS GR-GFP nuclear translocation, laser cytometry, 2 h
[3] = target: Glucocorticoid receptor (Homo sapiens) (UniProt P04150); assay: GR-EFC Redistribution (AID 451; calls by dose curve; further: potency means the concentration at half of the fitted maximal effect); settings: CHO-K1 GR-EFC translocation, beta-gal luminescence, 2 h
Outline: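 CHO-K1 cells stably expressing nuclear-localized β-gal enzyme acceptor and GR fused C-terminally to the enzyme donor fragment; ligand-driven nuclear translocation restores β-gal by complementation. Compounds titrated up to 46 uM final, 2 h at 37 °C; luminescence read.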

[4] = target: Mitogen-activated protein kinase 10 (Mus musculus) (UniProt Q61831); assay: JNK3 AlphaScreen Assay (AID 530; active means well fitted curve in either direction with a large enough effect, not every such curve was filed as active;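 further: kinase came from lysate of stimulated human HepG2 cells; signal reports phosphorylation of biotinylated GST-cJun 1-79 at Ser73 with 10 µM ATP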)
Outline: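 Biotinylated GST-cJun(1-79) served as substrate for JNK3 in HepG2 lysates stimulated with IL-1beta and TNF-alpha. ATP was 10 uM final, pH 7.6. Ser73 phosphorylation was quantified by AlphaScreen (680 nm excitation).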

[5] = target: Cytochrome P450 3A4 (Homo sapiens) (UniProt P08684); assay: qHTS Assay for Activators of Cytochrome P450 3A4 (AID 885); further: nearly all actives have a fitted effect of over 65% in size
Outline: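 Luminescent readout of luciferin formed from 25 uM Luciferin-PPXE (KM level) by 20 nM CYP3A4 in 200 mM KPO4, with 60 min NADPH-driven reaction at room temperature after 10 min compound exposure. Ketoconazole (57 uM) defined 100% inhibition.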

[6] = target: Cytochrome P450 2D6 (Homo sapiens) (UniProt P10635); assay: qHTS Assay for Inhibitors and Substrates of Cytochrome P450 2D6 (AID 891); further: nearly all actives have a fitted effect of over 60% in size; further: potency means the concentration at half of the fitted maximal effect;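 on activity change, negative = inhibition: luciferin methyl ether substrate demethylated by CYP2D6 with NADPH regeneration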
Outline: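 Luminescent read-out of luciferin formed by 5 nM human CYP2D6 demethylating 30 uM Luciferin-ME EGE (Km level) over 60 min at room temperature after NADPH regeneration addition. Data normalized to full inhibition by 1.43 uM quinidine.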

[7] = target: Cytochrome P450 2C19 (Homo sapiens) (UniProt P33261); assay: qHTS Assay for Inhibitors and Substrates of Cytochrome P450 2C19 (AID 899); further: potency means the concentration at half of the fitted maximal effect; nearly all actives have a fitted effect of over 60% in size
Outline: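 Human CYP2C19 (5nM) with Luciferin-H EGE at 10uM (its KM) in 50mM KPO4 was preincubated with compound for 10 min at 37C. NADPH regeneration started a 60 min 37C reaction. Luciferin was read by luminescence, normalized to 57uM ketoconazole.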

[8] = target: DNA dC->dU-editing enzyme APOBEC-3G (Homo sapiens) (UniProt Q9HC16); assay: qHTS for inhibitors of Vif-A3G interactions: Validation (AID 588379)
Outline: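 Yellow fluorescence (Ex 488, Em 500-530) of Vif-coexpressing HeLa A3G-eYFP cells, scanned by Acumen cytometer, reports blocked A3G degradation. Cells plated at 700/well overnight at 37 deg C before compound addition, then a further overnight compound incubation at 37 deg C.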

[9] = tested on: Zika virus NS2B-NS3 protease; assay: Primary screen GU AMC qHTS for Zika virus inhibitors (AID 1347154); further: nearly all actives have a fitted effect of over 70% in size
Outline: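 Unlinked Zika NS2B hydrophilic domain/NS3 protease domain noncovalent complex (25 nM final) in 10 mM Tris-HCl pH 8.0, 0.01% Tween 20, with AMC peptide substrate. Fluorescence (ex 340, em 450 nm) change over 15 min, room temperature; percent inhibition fitted to 4-parameter Hill equation.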

[10] = Counterscreen qHTS for small molecule stabilizers of the endoplasmic reticulum resident proteome: GLuc-NoTag assay (AID 1508627)
Outline: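 Secreted GLuc lacking the SERCaMP modification is measured in SH-SY5Y cells exposed to compound for 19 h and then to thapsigargin (100 nM, 4 h) to deplete ER calcium; hits retested at 11 concentrations, up to 76.6 uM.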

[11] = Cell Viability qHTS for small molecule stabilizers of the endoplasmic reticulum resident proteome (AID 1508629); settings: cell viability counter-screen, 100 nM thapsigargin for final 4 h;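 further: human SH-SY5Y neuroblastoma cells carrying the GLuc-SERCaMP reporter; compound exposure about 46 h in total before the viability read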
[12] = target: 3',5'-cyclic-AMP phosphodiesterase 4B (Homo sapiens) (UniProt Q07343); assay: qHTS Assay for Inhibitors of PDE-IV (AID 607; active means well fitted activation curve with a large enough effect in the main read-out, with a control signal flat, not every such curve was filed as active)
Outline: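 Cell-based read-out of cAMP via a modified cyclic nucleotide-gated channel and membrane potential dye (535/590 nm) in HEK293 cells expressing PDE4 endogenously. Compounds tested up to 22.9 uM final; 100 uM RO 20-1724 reference.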

[13] = Confirmation and Secondary Assay for Modulators of Hemoglobin Beta Chain Splicing at IVS2 654 locus (AID 910);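 further: per-well total GFP intensity by laser scanning cytometry after 2-day treatment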
Outline: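 HeLa cells stably carrying EGFP interrupted by mutant beta-globin IVS2-654 intron (CMV-driven) were treated with compound for 2 days at 37C; corrected splicing was scored as total peak GFP intensity per well (488 nm excitation, 500-520 nm emission).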

[14] = Confirmation and Secondary Assay for Modulators of Hemoglobin Beta Chain Splicing at IVS2 705 locus (AID 930);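 further: HeLa cells stably expressing the EGFP-705 splicing reporter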
Outline: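 HeLa cells stably carrying EGFP interrupted by mutant beta-globin IVS2-705 intron (CMV-driven) were seeded at 500 cells/well, treated next day with compound for 2 days at 37C; corrected splicing restores EGFP, read as total peak GFP intensity per well.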

[15] = qHTS Assay for Lipid Storage Modulators (AID 1519; calls by dose curve); settings: Drosophila S3 cells, BODIPY lipid droplet/cell ratio, laser cytometry, cells loaded with oleic acid
Outline: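 Cells seeded at 5,000 per well were treated with compounds over a concentration series and loaded with oleic acid (400 uM, as added). Lipid droplet fluorescence (488 nm excitation, 500-530 nm channel) was read by laser-scanning cytometry and normalized to 20 uM Triacsin C.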

[16] = AP1 Signaling Pathway (AID 357; active means well fitted curve in either direction with a large enough effect, not every such curve was filed as active;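 further: ME-180 reporter cells stimulated with EGF at its EC50 level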); settings: ME-180 AP-1-bla reporter, EGF-induced, beta-lactamase ratio, 5 h; at 38 µM (top of the series)
Outline: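 Cells are seeded overnight, exposed to compound titrations and an EC50 level of EGF for 5 hours at 37 °C, then loaded with CCF4 dye for 2.5 hours. Beta-lactamase activity under the AP-1 element is read as a blue/green ratio.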

[17] = Stat Signaling Pathway (AID 446; active means well fitted curve in either direction with a large enough effect, not every such curve was filed as active;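 further: ME-180 cervical cancer cells given 40 pM IL-6 alongside compound; SIE-controlled beta-lactamase reporter measured as 460/530 nm FRET emission ratio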); settings: ME-180 (cervical carcinoma) SIE beta-lactamase reporter, IL-6 stimulated, 5 h; at 38 µM (top of the series)
Outline: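 FRET read-out (405 nm excitation, 460/530 nm emission) of a beta-lactamase reporter under a STAT-inducible element in ME-180 cervical carcinoma cells. Cells with compound receive 40 pM IL-6 for 5 h. Values are normalised to AC90 stimulation and AC90 JAK-inhibitor controls.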

[18] = target: Cytochrome P450 2C9 (Homo sapiens) (UniProt P11712); assay: qHTS Assay for Inhibitors and Substrates of Cytochrome P450 2C9 (AID 883); further: nearly all actives have a fitted effect of over 60% in size
Outline: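 Human CYP2C9 (10nM) hydroxylated Luciferin-H (100uM, at its KM) to luciferin in 25mM KPO4. Compound was preincubated 10 min at 37C, then NADPH regeneration started a 60 min reaction at 37C. Luminescence was read after detection reagent, normalized to 57uM sulphaphenazole.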

[19] = Primary qHTS for small molecule stabilizers of the endoplasmic reticulum resident proteome: Secreted ER Calcium Modulated Protein (SERCaMP) assay (AID 1508630)
Outline: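 The SH-SY5Y reporter protocol was run at 3 concentrations up to 38.3 uM (primary) or 11 concentrations (follow-up): 16 h compound, 100 nM thapsigargin for 4 h, then extracellular luciferase luminescence.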

Cytochrome P450 3A4 (Homo sapiens), sequence (P08684 whole entry, looked up): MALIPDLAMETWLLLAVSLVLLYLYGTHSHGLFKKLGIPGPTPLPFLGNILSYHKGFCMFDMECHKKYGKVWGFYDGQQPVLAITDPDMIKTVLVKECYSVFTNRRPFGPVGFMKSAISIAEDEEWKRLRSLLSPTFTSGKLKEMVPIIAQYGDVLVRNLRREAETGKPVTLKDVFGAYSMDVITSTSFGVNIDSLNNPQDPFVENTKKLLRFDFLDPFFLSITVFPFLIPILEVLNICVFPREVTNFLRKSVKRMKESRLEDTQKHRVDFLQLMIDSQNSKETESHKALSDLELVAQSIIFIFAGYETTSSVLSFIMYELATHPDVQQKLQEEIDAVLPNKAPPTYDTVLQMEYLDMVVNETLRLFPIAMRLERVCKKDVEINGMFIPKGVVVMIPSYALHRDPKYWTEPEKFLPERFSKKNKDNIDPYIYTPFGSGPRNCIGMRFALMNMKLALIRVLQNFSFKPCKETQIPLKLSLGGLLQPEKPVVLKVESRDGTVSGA
Cytochrome P450 1A2 (Homo sapiens), sequence (P05177 whole entry, looked up): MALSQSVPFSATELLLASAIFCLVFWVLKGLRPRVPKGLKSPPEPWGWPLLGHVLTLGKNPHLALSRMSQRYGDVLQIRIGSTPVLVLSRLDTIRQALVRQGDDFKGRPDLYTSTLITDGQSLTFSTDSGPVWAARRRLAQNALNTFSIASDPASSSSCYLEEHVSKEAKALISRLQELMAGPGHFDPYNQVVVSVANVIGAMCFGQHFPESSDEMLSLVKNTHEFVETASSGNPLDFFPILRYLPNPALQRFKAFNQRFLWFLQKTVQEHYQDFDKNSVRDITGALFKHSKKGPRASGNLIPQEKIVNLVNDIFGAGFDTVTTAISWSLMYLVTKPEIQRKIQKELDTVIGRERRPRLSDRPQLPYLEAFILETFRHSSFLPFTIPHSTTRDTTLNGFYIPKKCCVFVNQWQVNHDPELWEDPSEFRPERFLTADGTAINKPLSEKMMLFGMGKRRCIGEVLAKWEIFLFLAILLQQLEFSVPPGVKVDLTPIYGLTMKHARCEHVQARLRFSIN
Glucocorticoid receptor (Homo sapiens), sequence (P04150 whole entry, looked up, the tested form may be a part): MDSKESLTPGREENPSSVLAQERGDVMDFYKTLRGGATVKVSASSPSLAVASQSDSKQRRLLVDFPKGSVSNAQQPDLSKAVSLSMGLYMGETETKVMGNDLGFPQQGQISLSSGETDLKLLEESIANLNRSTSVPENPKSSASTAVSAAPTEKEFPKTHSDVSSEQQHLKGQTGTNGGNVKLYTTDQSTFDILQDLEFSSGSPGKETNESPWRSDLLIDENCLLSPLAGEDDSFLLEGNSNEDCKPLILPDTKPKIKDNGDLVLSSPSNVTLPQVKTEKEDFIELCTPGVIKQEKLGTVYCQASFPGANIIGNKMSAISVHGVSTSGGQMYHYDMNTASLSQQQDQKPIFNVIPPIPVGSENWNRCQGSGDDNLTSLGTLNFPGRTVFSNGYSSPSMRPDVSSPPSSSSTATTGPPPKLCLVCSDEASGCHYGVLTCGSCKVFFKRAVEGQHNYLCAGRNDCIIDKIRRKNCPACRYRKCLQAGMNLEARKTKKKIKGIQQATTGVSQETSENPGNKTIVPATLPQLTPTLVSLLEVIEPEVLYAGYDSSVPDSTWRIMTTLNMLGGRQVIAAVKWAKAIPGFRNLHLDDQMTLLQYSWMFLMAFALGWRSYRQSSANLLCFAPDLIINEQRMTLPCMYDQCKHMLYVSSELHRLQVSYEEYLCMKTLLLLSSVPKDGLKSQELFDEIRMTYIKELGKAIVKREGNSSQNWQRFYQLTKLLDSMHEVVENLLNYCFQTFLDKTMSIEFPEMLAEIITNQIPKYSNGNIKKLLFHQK
3',5'-cyclic-AMP phosphodiesterase 4B (Homo sapiens), sequence (Q07343 whole entry, looked up): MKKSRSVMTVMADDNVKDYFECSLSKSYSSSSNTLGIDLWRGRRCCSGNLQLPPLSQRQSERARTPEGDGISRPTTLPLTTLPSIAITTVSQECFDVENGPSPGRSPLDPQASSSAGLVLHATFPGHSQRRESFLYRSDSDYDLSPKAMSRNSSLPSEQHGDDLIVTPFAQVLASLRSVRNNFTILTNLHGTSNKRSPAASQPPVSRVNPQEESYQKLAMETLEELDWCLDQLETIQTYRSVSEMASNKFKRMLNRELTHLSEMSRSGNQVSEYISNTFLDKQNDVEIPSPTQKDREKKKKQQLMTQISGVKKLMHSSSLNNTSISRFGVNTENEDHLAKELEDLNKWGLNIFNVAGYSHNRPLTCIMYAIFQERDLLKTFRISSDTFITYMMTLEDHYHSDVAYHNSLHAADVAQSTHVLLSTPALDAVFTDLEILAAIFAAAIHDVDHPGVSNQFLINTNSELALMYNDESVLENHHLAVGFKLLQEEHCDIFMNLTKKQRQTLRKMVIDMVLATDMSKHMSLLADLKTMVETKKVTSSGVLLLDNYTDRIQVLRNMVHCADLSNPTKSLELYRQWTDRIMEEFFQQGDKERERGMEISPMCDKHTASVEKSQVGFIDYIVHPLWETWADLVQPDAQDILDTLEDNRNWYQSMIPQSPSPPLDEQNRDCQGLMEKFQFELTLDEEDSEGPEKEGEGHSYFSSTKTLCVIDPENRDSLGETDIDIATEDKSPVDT
DNA dC->dU-editing enzyme APOBEC-3G (Homo sapiens), sequence (Q9HC16 whole entry, looked up): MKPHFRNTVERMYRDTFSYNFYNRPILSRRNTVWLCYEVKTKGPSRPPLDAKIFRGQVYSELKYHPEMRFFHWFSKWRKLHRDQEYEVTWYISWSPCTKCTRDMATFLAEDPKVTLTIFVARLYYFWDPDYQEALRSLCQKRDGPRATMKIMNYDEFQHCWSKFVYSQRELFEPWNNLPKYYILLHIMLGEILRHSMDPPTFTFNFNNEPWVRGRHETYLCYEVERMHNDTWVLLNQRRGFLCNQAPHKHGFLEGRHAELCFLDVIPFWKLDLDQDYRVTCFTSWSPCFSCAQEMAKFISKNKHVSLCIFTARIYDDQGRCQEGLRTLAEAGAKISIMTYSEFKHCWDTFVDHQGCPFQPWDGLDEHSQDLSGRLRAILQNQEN
Cytochrome P450 2D6 (Homo sapiens), sequence (P10635 whole entry, looked up): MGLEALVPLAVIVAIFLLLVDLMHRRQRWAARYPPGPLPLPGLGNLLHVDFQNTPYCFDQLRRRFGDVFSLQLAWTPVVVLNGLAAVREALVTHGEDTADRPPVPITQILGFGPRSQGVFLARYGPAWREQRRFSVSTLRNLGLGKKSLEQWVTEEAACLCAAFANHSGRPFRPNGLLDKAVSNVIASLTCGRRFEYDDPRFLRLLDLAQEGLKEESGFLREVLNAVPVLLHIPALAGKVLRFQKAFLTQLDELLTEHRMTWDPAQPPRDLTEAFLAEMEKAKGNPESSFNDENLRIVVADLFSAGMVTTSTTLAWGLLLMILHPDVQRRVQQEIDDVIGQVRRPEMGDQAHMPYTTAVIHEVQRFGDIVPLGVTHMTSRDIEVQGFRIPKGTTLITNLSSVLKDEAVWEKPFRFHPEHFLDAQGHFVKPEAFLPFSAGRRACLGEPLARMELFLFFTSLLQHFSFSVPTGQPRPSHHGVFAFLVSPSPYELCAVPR
Cytochrome P450 2C19 (Homo sapiens), sequence (P33261 whole entry, looked up): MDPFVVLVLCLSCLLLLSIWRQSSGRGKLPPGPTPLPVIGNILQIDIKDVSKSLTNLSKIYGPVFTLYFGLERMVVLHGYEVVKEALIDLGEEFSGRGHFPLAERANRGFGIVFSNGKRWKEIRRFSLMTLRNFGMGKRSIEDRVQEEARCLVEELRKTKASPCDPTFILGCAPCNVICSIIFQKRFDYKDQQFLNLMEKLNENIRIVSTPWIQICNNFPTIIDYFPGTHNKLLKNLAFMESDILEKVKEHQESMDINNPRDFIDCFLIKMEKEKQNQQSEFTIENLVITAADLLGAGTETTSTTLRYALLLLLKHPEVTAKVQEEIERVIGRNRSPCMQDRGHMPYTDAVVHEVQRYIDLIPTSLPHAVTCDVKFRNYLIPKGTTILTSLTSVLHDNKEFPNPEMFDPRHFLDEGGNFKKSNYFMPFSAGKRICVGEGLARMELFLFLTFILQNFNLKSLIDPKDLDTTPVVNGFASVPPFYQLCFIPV
Cytochrome P450 2C9 (Homo sapiens), sequence (P11712 whole entry, looked up): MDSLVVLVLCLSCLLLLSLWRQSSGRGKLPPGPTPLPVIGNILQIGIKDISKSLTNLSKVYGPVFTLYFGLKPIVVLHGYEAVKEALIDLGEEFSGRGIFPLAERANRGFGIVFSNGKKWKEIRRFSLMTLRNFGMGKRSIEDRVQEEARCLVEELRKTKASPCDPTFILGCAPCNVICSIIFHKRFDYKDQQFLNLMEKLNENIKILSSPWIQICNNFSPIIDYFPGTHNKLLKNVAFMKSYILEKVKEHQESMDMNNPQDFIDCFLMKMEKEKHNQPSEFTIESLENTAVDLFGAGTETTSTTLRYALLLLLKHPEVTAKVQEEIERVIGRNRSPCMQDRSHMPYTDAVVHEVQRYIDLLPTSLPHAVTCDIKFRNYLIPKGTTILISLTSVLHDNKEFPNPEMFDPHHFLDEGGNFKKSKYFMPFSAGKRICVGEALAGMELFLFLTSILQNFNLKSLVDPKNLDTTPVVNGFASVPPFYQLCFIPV

## CN1CCN(C2=Cc3ccccc3Oc3ccc(Cl)cc32)CC1
[1]
  Potency: 20 µM (active)
[2]
  Potency: > 46 µM (inactive)
[3]
  Potency: > 46 µM (inactive)
[4]
  Potency: inactive
[5]
  Potency: inactive
[6]
  Potency: 0.0398 µM (active)
[7]
  Potency: 3.98 µM (active)
[8]
  Potency: inactive
[9]
  Potency: inactive
[10]
  Potency: inactive
[11]
  max response: 13.7% (inactive)

## NCCOB(c1ccccc1)c1ccccc1
[1]
  Potency: 15.8 µM (active)
[2]
  Potency: > 46 µM (inactive)
[4]
  Potency: inactive
[12]
  Potency: inactive
[5]
  Potency: inactive
[13]
  outcome: inactive
[14]
  outcome: inactive
[15]; at 57.5 µM (top of the series)
  activity change, negative = inhibition: -7.96% (inactive) and -2.88% (inactive)
[15]; measured here: cell count channel max response
  max response: -4.57% and 13.6%
[15]; measured here: lipid channel max response
  max response: -11.1% and 11.6%
[8]
  Potency: inactive
[9]
  Potency: inactive
[10]
  Potency: inactive
[11]
  max response: 2.88% (inactive)

## COc1ccc(/C=C\C(=O)Nc2ccccc2C(=O)O)cc1OC
[16]
  activity change, negative = inhibition: -10.8% (inactive)
[1]
  Potency: inactive
[17]
  activity, negative = inhibition: 7.79% (inactive)
[2]
  Potency: > 46 µM (inactive)
[3]
  Potency: > 46 µM (inactive)
[4]
  Potency: inactive
[12]
  Potency: inactive
[18]
  Potency: inactive
[5]
  Potency: inactive
[6]
  Potency: inactive
[8]
  Potency: inactive
[9]
  Potency: inactive
[11]
  max response: -9.06% (inactive)

## CCCCCCCCCCCCCCC(F)C(=O)O (stereo not given)
[9]
  activity change, negative = inhibition: 19.7% [at 6.83 µM] (inactive)
[19]
  activity change, negative = inhibition: 10.1% [at 3.88 µM] (inactive)
